What all share (experiment): DAPPL (digital affinity profiling via proximity ligation, sequencing); 10 mM Tris-HCl pH 7.5, 50 mM NaCl, 1 mM DTT, 4% glycerol, room temperature, 30 min; GST-TFs on glutathione beads, 16-mer random dsDNA library, 0.1% formaldehyde crosslink after washing; high values mean tight binding
One assay addresses T1, GABPA (Homo sapiens, UniProt Q06546 1-454).
T1 sequence: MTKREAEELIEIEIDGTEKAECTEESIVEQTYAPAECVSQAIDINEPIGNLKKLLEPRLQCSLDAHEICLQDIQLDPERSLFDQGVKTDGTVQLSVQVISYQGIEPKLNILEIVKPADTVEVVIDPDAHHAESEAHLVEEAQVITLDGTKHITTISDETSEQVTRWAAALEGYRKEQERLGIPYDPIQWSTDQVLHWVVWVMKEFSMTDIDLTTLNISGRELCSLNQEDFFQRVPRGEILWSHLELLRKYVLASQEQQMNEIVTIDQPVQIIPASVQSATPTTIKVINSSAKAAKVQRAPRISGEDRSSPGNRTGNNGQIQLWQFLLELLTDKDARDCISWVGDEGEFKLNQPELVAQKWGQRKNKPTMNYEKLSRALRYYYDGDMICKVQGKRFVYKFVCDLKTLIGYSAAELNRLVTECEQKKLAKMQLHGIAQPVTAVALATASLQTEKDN
As to conditions: protein: recombinant; tags: N-terminal GST; dsDNA, one strand shown. A digest of the protocol: (§1)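 A tag-only sample was pooled with DNA-barcoded human transcription factors that had been expressed in yeast as GST fusions and captured on glutathione beads. The pools were incubated for 30 min at room temperature with 200 nmole of a random double-stranded 16-mer DNA library in Tris/NaCl/DTT/glycerol buffer, then washed, crosslinked with 0.1% formaldehyde, proximity-ligated (BsaI/T4 ligase, 1 h, 37 °C), PCR-amplified and sequenced on an Illumina NextSeq500. Binding signal is each hexamer's read frequency for a factor divided by its frequency for the tag-only sample.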

In another assay the target is ELF1 (Homo sapiens, UniProt P32519 1-619). Particulars: protein: recombinant; tags: N-terminal GST; dsDNA, one strand shown. A digest of the protocol: as §1
The target in another assay is SPIB (Homo sapiens, UniProt Q01892 1-262). As to conditions: protein: recombinant; tags: N-terminal GST; dsDNA, one strand shown. Put shortly: as §1
Another assay concerns the target HSF1 (Homo sapiens, UniProt Q00613 1-529). As to conditions: protein: recombinant; tags: N-terminal GST; chain copies: 3; dsDNA, one strand shown. A digest of the protocol:
as §1

In the next assay the target is T2, SPIC (Homo sapiens, UniProt Q8N5J4 1-248).
T2 sequence: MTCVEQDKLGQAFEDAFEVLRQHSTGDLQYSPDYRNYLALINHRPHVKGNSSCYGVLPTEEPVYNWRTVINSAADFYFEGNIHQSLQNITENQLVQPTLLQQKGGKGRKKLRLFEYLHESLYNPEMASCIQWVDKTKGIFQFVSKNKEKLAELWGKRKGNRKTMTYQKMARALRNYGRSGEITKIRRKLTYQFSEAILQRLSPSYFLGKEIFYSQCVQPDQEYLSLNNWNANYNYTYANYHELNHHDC
Particulars: protein: recombinant; tags: N-terminal GST; dsDNA, one strand shown. A digest of the protocol: as §1

The target in the next assay is ELF4 (Homo sapiens, UniProt Q99607 1-663). Particulars: protein: recombinant; tags: N-terminal GST; dsDNA, one strand shown. A digest of the protocol:
as §1

Another assay addresses T3, ELF3 (Homo sapiens, UniProt P78545 1-371).
T3 sequence: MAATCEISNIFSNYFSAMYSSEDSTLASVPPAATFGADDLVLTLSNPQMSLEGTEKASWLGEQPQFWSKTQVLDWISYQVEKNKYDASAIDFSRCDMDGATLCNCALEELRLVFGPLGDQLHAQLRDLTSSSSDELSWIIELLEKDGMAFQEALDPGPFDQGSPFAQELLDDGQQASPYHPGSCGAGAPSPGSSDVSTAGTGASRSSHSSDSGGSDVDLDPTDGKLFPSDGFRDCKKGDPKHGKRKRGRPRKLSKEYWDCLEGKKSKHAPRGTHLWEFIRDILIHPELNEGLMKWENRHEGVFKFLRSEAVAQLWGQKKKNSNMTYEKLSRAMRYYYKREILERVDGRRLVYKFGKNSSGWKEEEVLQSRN
Particulars: protein: recombinant; tags: N-terminal GST; dsDNA, one strand shown. A digest of the protocol:
as §1

The target in a further assay is CRX (Homo sapiens, UniProt O43186 1-299). As to conditions: protein: recombinant; tags: N-terminal GST; dsDNA, one strand shown. Put shortly:
as §1

For the next assay, the target named is T4, ERF (Homo sapiens, UniProt P50548 1-548).
T4 sequence: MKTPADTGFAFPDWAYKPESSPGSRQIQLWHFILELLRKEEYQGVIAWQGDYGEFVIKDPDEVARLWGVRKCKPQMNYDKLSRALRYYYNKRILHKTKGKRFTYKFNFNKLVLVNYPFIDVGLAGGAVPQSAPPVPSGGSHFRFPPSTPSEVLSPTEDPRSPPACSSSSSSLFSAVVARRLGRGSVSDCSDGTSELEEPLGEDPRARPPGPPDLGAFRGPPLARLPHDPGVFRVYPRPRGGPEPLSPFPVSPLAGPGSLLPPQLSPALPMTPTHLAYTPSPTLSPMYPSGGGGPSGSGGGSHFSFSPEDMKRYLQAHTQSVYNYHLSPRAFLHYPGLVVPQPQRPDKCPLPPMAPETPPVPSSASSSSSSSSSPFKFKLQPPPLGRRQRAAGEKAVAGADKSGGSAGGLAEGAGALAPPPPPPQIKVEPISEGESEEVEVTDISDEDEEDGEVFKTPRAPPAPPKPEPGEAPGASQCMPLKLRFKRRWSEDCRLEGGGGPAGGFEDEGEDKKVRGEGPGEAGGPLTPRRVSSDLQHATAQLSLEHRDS
As to conditions: protein: recombinant; tags: N-terminal GST; dsDNA, one strand shown. Put shortly:
as §1

For another assay, the target named is T5, ETV3L (Homo sapiens, UniProt Q6ZN32 1-361).
T5 sequence: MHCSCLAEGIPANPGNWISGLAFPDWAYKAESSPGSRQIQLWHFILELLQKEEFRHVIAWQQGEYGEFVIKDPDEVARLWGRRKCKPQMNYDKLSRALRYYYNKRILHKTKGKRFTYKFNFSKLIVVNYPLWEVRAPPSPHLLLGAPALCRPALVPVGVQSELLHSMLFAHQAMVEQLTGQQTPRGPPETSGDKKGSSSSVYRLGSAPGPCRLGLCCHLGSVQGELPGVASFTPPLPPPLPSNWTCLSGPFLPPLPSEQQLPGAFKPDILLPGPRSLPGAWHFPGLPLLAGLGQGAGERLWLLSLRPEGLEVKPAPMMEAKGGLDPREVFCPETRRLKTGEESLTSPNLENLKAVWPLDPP
Particulars: protein: recombinant; tags: N-terminal GST; dsDNA, one strand shown. Put shortly:
as §1

The target of another assay is T6, ETS2 (Homo sapiens, UniProt P15036 1-469).
T6 sequence: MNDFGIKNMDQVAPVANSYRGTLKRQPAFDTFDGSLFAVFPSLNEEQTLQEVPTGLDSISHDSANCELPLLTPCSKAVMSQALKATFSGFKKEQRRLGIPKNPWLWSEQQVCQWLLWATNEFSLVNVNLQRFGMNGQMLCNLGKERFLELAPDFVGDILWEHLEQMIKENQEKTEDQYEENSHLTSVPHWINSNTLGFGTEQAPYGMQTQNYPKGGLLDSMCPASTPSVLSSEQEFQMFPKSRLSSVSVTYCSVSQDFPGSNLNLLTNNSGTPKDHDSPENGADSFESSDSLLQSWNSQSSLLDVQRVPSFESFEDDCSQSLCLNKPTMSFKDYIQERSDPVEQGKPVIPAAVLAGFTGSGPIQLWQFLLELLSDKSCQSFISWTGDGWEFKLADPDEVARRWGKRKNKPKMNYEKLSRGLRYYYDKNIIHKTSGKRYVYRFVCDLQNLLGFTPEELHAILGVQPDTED
Particulars: protein: recombinant; tags: N-terminal GST; dsDNA, one strand shown. A digest of the protocol:
as §1

In the next assay the target is T7, SPDEF (Homo sapiens, UniProt O95238 1-335).
T7 sequence: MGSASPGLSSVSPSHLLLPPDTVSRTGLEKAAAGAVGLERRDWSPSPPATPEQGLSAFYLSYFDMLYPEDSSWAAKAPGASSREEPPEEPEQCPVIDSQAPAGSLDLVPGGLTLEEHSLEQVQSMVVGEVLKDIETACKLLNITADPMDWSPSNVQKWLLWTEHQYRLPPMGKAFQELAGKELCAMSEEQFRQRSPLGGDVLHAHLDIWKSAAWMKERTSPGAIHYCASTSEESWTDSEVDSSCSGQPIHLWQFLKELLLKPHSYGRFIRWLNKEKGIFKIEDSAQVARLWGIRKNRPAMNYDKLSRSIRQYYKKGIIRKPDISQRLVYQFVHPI
Particulars: protein: recombinant; tags: N-terminal GST; dsDNA, one strand shown. A digest of the protocol:
as §1

For another assay, the target named is T8, ETV7 (Homo sapiens, UniProt Q9Y603 1-341).
T8 sequence: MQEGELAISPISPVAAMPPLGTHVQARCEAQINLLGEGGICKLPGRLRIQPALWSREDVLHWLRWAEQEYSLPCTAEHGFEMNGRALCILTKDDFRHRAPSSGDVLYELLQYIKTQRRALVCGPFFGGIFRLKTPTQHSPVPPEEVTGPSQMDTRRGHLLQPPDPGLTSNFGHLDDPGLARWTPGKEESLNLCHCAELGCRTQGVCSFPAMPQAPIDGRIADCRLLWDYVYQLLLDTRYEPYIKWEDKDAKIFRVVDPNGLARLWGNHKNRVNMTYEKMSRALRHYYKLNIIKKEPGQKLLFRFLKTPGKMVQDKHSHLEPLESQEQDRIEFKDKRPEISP
Particulars: protein: recombinant; tags: N-terminal GST; dsDNA, one strand shown. A digest of the protocol:
as §1

Another assay concerns the target T9, ETV3 (Homo sapiens, UniProt P41162-2 1-143).
T9 sequence: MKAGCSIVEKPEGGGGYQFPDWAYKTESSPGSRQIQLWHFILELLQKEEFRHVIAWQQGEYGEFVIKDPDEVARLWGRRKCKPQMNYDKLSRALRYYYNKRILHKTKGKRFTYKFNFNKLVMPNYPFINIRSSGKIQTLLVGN
Particulars: protein: recombinant; tags: N-terminal GST; dsDNA, one strand shown. Put shortly:
as §1

The target of another assay is ETV6 (Homo sapiens, UniProt P41212 1-452). As to conditions: protein: recombinant; tags: N-terminal GST; dsDNA, one strand shown. Put shortly:
as §1

Chain of ETV6 (P41212 whole entry): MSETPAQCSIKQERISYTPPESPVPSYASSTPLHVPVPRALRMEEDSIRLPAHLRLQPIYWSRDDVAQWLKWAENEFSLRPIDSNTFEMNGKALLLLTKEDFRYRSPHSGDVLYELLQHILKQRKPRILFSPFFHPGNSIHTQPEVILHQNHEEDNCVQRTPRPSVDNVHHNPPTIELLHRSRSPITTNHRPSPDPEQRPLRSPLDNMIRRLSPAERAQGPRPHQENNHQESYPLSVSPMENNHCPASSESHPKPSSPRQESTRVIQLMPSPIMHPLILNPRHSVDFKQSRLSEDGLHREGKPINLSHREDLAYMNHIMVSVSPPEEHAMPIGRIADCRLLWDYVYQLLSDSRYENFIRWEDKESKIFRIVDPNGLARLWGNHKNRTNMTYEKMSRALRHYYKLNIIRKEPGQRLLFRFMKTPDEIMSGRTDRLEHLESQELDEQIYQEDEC
Chain of ELF1 (P32519 whole entry): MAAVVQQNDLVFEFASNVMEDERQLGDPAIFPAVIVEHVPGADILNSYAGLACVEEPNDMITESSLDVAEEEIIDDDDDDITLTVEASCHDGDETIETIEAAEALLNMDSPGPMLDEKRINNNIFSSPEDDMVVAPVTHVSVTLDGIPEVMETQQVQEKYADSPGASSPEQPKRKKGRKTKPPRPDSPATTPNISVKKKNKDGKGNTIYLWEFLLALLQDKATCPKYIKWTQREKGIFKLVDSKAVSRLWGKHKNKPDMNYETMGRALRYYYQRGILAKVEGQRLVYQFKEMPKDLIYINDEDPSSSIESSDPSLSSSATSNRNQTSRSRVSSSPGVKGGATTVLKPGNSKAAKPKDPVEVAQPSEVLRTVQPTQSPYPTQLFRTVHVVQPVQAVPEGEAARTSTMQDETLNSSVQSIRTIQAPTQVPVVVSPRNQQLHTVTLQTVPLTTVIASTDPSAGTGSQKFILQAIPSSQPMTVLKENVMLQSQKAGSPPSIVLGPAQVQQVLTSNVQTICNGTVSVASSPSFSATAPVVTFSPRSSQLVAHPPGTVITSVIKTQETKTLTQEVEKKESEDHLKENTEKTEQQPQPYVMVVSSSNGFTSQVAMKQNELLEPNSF
Chain of ELF4 (Q99607 whole entry): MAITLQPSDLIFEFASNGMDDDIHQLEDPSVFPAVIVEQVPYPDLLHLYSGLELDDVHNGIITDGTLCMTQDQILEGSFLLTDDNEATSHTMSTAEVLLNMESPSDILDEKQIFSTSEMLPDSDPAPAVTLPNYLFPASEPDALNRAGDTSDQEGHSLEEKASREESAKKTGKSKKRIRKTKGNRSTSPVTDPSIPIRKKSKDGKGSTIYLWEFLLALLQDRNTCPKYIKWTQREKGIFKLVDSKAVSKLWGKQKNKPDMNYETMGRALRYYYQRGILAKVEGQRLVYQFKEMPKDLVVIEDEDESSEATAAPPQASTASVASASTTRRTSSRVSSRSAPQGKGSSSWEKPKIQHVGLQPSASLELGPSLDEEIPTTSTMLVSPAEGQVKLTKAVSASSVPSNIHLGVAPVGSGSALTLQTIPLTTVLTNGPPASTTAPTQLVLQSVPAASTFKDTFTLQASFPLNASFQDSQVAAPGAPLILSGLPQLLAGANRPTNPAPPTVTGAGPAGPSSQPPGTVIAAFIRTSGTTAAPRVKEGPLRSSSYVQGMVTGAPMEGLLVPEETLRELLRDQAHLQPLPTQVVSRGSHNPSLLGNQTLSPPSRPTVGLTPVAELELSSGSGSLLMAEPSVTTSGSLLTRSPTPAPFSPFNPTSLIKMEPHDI
Chain of CRX (O43186 whole entry): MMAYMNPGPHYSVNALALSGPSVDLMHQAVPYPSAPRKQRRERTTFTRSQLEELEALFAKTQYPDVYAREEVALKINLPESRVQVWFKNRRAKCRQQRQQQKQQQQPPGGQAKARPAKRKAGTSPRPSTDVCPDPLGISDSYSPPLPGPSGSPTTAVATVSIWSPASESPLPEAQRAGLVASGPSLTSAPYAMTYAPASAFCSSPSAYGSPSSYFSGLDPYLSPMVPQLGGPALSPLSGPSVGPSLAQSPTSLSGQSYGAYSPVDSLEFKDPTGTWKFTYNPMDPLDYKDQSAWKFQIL
Chain of SPIB (Q01892 whole entry): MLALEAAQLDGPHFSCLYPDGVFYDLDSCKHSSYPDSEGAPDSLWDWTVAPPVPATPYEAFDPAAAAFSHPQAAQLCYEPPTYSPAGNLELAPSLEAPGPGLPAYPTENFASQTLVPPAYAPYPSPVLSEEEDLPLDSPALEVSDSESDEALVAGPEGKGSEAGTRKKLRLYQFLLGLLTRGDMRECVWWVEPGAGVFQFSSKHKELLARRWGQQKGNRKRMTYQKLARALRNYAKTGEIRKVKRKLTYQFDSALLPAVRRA
Chain of HSF1 (Q00613 whole entry): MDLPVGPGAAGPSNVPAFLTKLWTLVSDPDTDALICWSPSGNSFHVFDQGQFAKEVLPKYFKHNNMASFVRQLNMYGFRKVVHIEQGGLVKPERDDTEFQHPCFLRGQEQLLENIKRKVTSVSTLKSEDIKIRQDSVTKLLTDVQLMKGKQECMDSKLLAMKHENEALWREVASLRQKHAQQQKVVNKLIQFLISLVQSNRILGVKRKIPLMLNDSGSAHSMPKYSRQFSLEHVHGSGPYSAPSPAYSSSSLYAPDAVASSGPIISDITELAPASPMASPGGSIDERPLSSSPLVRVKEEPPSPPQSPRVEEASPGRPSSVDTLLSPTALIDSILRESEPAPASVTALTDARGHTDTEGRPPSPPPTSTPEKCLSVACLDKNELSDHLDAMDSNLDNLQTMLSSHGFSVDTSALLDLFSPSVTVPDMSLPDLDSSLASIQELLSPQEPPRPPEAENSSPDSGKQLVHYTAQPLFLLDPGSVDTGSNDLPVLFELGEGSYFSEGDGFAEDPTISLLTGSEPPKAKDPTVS

Consider GCTTAA, for which the binding signal was 1.14 fold enrichment (6-mer frequency, TF over GST control) with GABPA; 1.11 fold enrichment (6-mer frequency, TF over GST control) with ELF1; 1.09 fold enrichment (6-mer frequency, TF over GST control) with SPIB; 1.86 fold enrichment (6-mer frequency, TF over GST control) with HSF1; 1 fold enrichment (6-mer frequency, TF over GST control) with SPIC; 1.02 fold enrichment (6-mer frequency, TF over GST control) with ELF4. In addition, the binding signal with ELF3 was 1.02 fold enrichment (6-mer frequency, TF over GST control); with CRX it was 3.04 fold enrichment (6-mer frequency, TF over GST control); with ERF, 1.03 fold enrichment (6-mer frequency, TF over GST control); with ETV3L, 1.05 fold enrichment (6-mer frequency, TF over GST control); with ETS2 it was 1.08 fold enrichment (6-mer frequency, TF over GST control); with SPDEF, 1.06 fold enrichment (6-mer frequency, TF over GST control). Also, the binding signal in the assay with ETV7 is 1.06 fold enrichment (6-mer frequency, TF over GST control); with ETV3, 1.13 fold enrichment (6-mer frequency, TF over GST control); with ETV6 it was 1.05 fold enrichment (6-mer frequency, TF over GST control).

Source of the values: paper PMC7862700, “An all-to-all approach to the identification of sequence-specific readers for epigenetic DNA modifications on cytosine”.
